The source of these data is PubChem BioAssay (Tox21).

The nature of experiment [1]: qHTS assay to identify small molecule antagonists of the thyroid receptor (TR) signaling pathway - cell viability counter screen (AID 743064). Also: nearly all actives have a fitted effect of over 50% in size. In outline: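 Compounds were tested on GH3.TRE-Luc cells in the presence of T3 at 1 nM final. Following 23.5 h at 37 °C, cell viability was quantified by CellTiter-Fluor.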
On the technique in general: Quantitative high-throughput screening tests each substance at several concentrations.

Experiment [2] can be described thus: qHTS assay to identify small molecule antagonists of the thyroid receptor (TR) signaling pathway (AID 743065). Also: series mostly up to about 70 µM; nearly all actives have a fitted effect of over 55% in size. In outline:
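GH3.TRE-Luc rat pituitary cells carrying two TR response elements driving luciferase were plated for 4 h, given compound plus 1 nM T3 (final), and incubated 23.5 h at 37 C. ONE-Glo luminescence measured reporter inhibition; CellTiter-Fluor fluorescence tracked cytotoxicity.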

Experiment [3] deals with thyroid hormone receptor (rat, GH3 cells). Kind of experiment: qHTS assay to identify small molecule agonists of the thyroid receptor (TR) signaling pathway (AID 743066; calls by dose curve).
Experiment [4] is described as follows: qHTS assay to identify small molecule antagonists of the estrogen receptor alpha (ER-alpha) signaling pathway - cell viability counter screen (AID 743074; calls by dose curve; also: nearly all actives have a fitted effect of over 45% in size).
The nature of experiment [5]: qHTS assay to identify small molecule antagonists of the estrogen receptor alpha (ER-alpha) signaling pathway using the BG1 cell line - cell viability counter screen (AID 743081).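 Also: compound given together with 17beta-estradiol as the ER stimulus; series mostly up to about 70 µM; nearly all actives have a fitted effect of over 45% in size.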
The target in experiment [6] is Aromatase (Homo sapiens) (UniProt P11511). The experiment can be described thus: qHTS assay to identify aromatase inhibitors (AID 743083). Also: nearly all actives have a fitted effect of over 55% in size. Also: potency is read from the fitted curve at half-maximal effect.
In experiment [7] the target is Estrogen receptor (Homo sapiens) (UniProt P03372). The experiment can be described thus: qHTS assay to identify small molecule antagonists of the estrogen receptor alpha (ER-alpha) signaling pathway (AID 743069; active = well fitted curve in the direction sought with a large enough effect in the signal ratio in the repeat runs, not every such curve was filed as active; inconclusive = weak or mixed curves, or effect the other way; inactive = no such curve, though single readings can be large or run the other way; the % refers to the signal ratio). In outline:
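Screening used a UAS-driven beta-lactamase reporter integrated into HEK293 cells expressing ER-alpha, stimulated with 17beta-estradiol alongside test compounds over 18 hr at 37C; signal came from LiveBLAzer B/G FRET fluorescence.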

The target is the same in experiment [8]. The experiment can be described thus: qHTS assay to identify small molecule agonists of the estrogen receptor alpha (ER-alpha) signaling pathway (AID 743075; calls by dose curve; also: potency is read from the fitted curve at half-maximal effect).
Experiment [9] has the same target. Kind of experiment: qHTS assay to identify small molecule agonists of the estrogen receptor alpha (ER-alpha) signaling pathway using the BG1 cell line (AID 743079). Also: nearly all actives have a fitted effect of over 20% in size. Also: potency is read from the fitted curve at half-maximal effect.
A short description of experiment [10]: qHTS assay to identify small molecule antagonists of the estrogen receptor alpha (ER-alpha) signaling pathway using the BG1 cell line (AID 743080; calls by dose curve;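 also: BG1 cells stimulated with 17beta-estradiol alongside compound; series mostly up to about 70 µM; nearly all actives have a fitted effect of over 25% in size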). In outline:
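After 5 days in phenol-red-free 10% charcoal-stripped FBS medium, BG1-Luc-4E2 cells were seeded, left 24 h at 37 C, co-treated with compounds and 17beta-estradiol for 21.5 h, then assayed for viability and luciferase.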

Where “and” joins values, the source holds several entries; their conditions need not be identical. Identical values can stand only once. The source holds several records for some structures; these can differ, active in one and inactive in another. Calls of active or inactive are those of the source. Unless noted, calls follow the shape of the dose curve; as a rule, active = well fitted curve in the direction sought with a large enough effect in the repeat runs; inconclusive = weak or mixed curves; inactive = no such curve, though single readings can be large; an effect the other way counts as inactive or inconclusive.

Sequence of Estrogen receptor (Homo sapiens) (P03372 whole entry, looked up): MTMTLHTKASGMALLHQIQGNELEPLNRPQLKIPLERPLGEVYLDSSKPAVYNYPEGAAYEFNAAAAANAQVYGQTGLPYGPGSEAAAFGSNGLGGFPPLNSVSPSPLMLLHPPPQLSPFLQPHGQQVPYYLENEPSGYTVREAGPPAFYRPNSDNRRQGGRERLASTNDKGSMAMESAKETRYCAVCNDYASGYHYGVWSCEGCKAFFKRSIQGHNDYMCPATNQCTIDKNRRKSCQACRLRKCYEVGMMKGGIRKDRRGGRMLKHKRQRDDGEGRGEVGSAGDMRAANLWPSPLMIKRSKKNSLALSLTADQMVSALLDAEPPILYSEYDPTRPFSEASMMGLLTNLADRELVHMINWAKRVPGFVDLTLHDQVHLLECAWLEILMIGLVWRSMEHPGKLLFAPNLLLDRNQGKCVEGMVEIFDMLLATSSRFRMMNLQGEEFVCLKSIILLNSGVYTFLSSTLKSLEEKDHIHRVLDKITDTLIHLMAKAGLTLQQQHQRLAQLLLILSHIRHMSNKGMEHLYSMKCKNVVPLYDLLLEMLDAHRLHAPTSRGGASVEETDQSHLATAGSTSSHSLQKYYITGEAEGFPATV
Sequence of Aromatase (Homo sapiens) (P11511 whole entry, looked up): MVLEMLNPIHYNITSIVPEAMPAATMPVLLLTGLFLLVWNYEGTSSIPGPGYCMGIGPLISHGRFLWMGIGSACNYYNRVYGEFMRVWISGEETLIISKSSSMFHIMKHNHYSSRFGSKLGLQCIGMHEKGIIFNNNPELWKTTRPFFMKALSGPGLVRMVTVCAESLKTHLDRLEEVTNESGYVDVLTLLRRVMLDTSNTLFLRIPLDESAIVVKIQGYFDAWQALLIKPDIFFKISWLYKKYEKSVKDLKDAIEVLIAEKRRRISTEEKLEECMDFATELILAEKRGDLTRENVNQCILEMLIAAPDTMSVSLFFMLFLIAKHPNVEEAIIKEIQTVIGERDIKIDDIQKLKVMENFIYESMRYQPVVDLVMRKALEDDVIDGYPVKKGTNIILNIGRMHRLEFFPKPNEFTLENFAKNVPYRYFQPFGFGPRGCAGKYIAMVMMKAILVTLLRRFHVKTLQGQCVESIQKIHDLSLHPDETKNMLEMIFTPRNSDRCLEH

Turning to `c1ccc2cc(Nc3ccc(Nc4ccc5ccccc5c4)cc3)ccc2c1`, the Potency result in [1], in experiment [2], in [3], in [4], in experiment [5] and in experiment [6] was “inactive” in each case.
With `O=C(OCc1ccccc1)c1ccccc1O`, the Potency result in experiment [1], in [3], in experiment [7], in experiment [4], in [8] and in experiment [10] was “inactive” each time. Also, the Potency entry in experiment [5] and in experiment [6] was “inactive” throughout. Also, the Potency in experiment [9] was 24.3 µM (active).
For the compound `Nc1ccc(Cl)cc1Cl`, the Potency entry in [1], in experiment [3], in [7], in [4], in experiment [8] and in experiment [9] was “inactive” in each case. Also, the Potency result in experiment [10], in experiment [5] and in [6] was “inactive” throughout.
Take `O=C(/C=C/C=C/c1ccc2c(c1)OCO2)N1CCCCC1`: the Potency entry in experiment [1], in [3], in experiment [7], in [4], in [8] and in [5] was “inactive” each time. For the same compound, the Potency entry in experiment [6] was “inactive”. In addition, the Potency in experiment [9] is 1.37 µM (active) and 3.86 µM (active).
For `Cn1cnc([N+](=O)[O-])c1Sc1ncnc2nc[nH]c12`, the Potency result in [1], in experiment [3], in experiment [7], in experiment [4], in experiment [8] and in experiment [9] was “inactive” each time. In addition, the Potency entry in [5] and in experiment [6] was “inactive” throughout.
Take `CN(C)CCN(Cc1cccs1)c1ccccn1`: the Potency result in experiment [1], in experiment [3], in experiment [7], in experiment [4], in [8] and in experiment [9] was “inactive” in each case. The Potency entry in experiment [10] and in experiment [5] was “inactive” each time.
`Cc1ccc2c(n1)Oc1ccc(C(C)C(=O)OCC(=O)N(C)C)cc1C2` (stereo not drawn): the Potency entry in experiment [1], in experiment [3], in experiment [7], in experiment [4], in experiment [8] and in experiment [9] was “inactive” throughout. In addition, the Potency entry in [5] and in experiment [6] was “inactive” throughout.
`CCCc1c(OCCCCc2nn[nH]n2)ccc(C(C)=O)c1O`: the Potency result in experiment [1], in experiment [3], in [4], in experiment [8], in [9] and in [10] was “inactive” each time. For the same compound, the Potency entry in experiment [5] and in experiment [6] was “inactive” each time.
As to `CCCCOCCOCCO`, the Potency result in experiment [1], in experiment [3], in experiment [7], in [4], in experiment [8] and in [9] was “inactive” throughout. Further, the Potency entry in experiment [10] and in experiment [5] was “inactive” each time. The Potency entry in [6] was “inactive and 61.1 µM (active)”.
Turning to `CCC(C)OC(=O)c1ccc(O)cc1` (stereo not drawn), the Potency entry in experiment [1], in [3], in experiment [7], in experiment [4], in experiment [5] and in experiment [6] was “inactive” throughout. Further, the Potency in [8] is 24.7 µM [inconclusive] (active) and 38.9 µM [inconclusive] (active); in experiment [9], 6.9 µM (active) and 6.11 µM (active).
`CCCCC(CC)COP(=O)(OCC(CC)CCCC)OCC(CC)CCCC` (stereo not drawn): the Potency entry in experiment [1], in experiment [2], in [3], in experiment [4], in experiment [5] and in experiment [6] was “inactive” throughout.
`NNc1ccc(C(=O)O)cc1`: the Potency entry in experiment [1], in experiment [2], in [3], in experiment [4], in experiment [5] and in experiment [6] was “inactive” each time.
For `COC(=O)CCC(=O)OC`, the Potency entry in experiment [1], in [3], in experiment [7], in experiment [4], in experiment [8] and in [9] was “inactive” each time. Further, the Potency result in experiment [10], in [5] and in experiment [6] was “inactive” throughout.
With `OCCO`, the Potency result in experiment [1], in experiment [3], in [7], in experiment [4], in [8] and in [9] was “inactive” in each case. For the same compound, the Potency entry in experiment [10], in [5] and in [6] was “inactive” throughout.
In the case of `CCOC(=O)C(C#N)=C(c1ccccc1)c1ccccc1`, the Potency result in [1], in experiment [2], in experiment [3], in experiment [4], in experiment [5] and in experiment [6] was “inactive” each time.
`OC(CCl)CCl`: the Potency result in [1], in experiment [3], in experiment [7], in experiment [4], in experiment [8] and in experiment [9] was “inactive” throughout. In addition, the Potency entry in experiment [10], in experiment [5] and in [6] was “inactive” throughout.
Regarding `C#C[C@]1(O)CC[C@H]2[C@@H]3CCc4cc(OC)ccc4[C@H]3CC[C@@]21C`, the Potency result in experiment [1], in experiment [3], in experiment [4], in experiment [10] and in experiment [5] was “inactive” each time. Moreover, the Potency was 19 nM [inconclusive] (active) and 30.9 nM [inconclusive] (active) in [8]; 1.5 nM (active) and 0.8 nM (active) in experiment [9].
As to `Cc1cccc([N+](=O)[O-])c1C`, the Potency entry in [1], in experiment [3], in experiment [7], in [4], in experiment [8] and in [9] was “inactive” in each case. Moreover, the Potency entry in [10], in experiment [5] and in experiment [6] was “inactive” throughout.
In the case of `COc1c(Cl)c(Cl)c(Cl)c(Cl)c1Cl`, the Potency result in experiment [1], in experiment [2], in experiment [3], in experiment [4], in experiment [5] and in [6] was “inactive” each time.
For the compound `CC(=O)c1ccccn1`, the Potency result in experiment [1], in experiment [2], in experiment [3], in [4], in experiment [5] and in [6] was “inactive” in each case.
On to `COC(=O)c1ccccc1`, for which the Potency result in experiment [1], in experiment [2], in [3], in experiment [4], in [5] and in [6] was “inactive” each time.
In the case of `C=CC(C)(CCC=C(C)C)OC(C)=O` (stereo not drawn), the Potency entry in experiment [1], in experiment [3], in experiment [7], in experiment [4], in experiment [8] and in [9] was “inactive” in each case. In addition, the Potency result in experiment [10], in [5] and in experiment [6] was “inactive” in each case.
Regarding `CC(=O)CC/C=C(\C)CCC=C(C)C`, the Potency entry in experiment [1], in experiment [3], in experiment [7], in [4], in experiment [8] and in [9] was “inactive” throughout. Besides, the Potency entry in [10], in [5] and in experiment [6] was “inactive” in each case.
